Assay outcomes: PubChem BioAssay, The Scripps Research Institute Molecular Screening Center
FBW7 activator = activators of human E3 ligase FBW7; normalized activity (activation), % at 26.1 µM; AlphaScreen FBW7–phospho-cyclin E peptide binding, activator screen; AID 1259310; 650,000 compounds, 0.13% hits; in the data active = normalized activity above about 1.9%;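 note: purified mutant Fbw7 with reduced substrate affinity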
GPR151 ag = activators of human GPR151 | PathHunter beta-arrestin GPR151 cells, luminescence | activation, % at 11.2 µM | 650,000 compounds, 1% hits; in the data active = activation above about 4.9%;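 note: 0% = median of compound wells and 100% = cells with positive control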
Target sequence (Q8TDV0 whole entry, looked up): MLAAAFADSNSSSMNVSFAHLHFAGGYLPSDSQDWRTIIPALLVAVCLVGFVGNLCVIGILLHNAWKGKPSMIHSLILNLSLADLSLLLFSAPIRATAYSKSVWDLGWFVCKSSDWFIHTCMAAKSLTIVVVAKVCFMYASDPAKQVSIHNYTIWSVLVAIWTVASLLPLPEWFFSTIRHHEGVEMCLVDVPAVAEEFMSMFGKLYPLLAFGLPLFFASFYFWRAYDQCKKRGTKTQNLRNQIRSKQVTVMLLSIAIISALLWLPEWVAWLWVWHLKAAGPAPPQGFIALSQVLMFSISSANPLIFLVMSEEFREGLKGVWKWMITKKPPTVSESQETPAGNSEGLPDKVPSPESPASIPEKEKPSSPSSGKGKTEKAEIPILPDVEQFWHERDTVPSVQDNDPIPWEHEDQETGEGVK
TEAD-YAP block = TEAD-YAP interaction inhibition | inhibition, % at 9.12 µM | HEK-TIYL cells, TEAD-Gal4/YAP UAS-luciferase luminescence | 640,000 compounds, 1.4% hits; in the data active = inhibition above about 32%;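 note: 0% = median of test compound wells and 100% = reference inhibitor wells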
MITF inh = inhibitors of human MITF; AlphaScreen MITF homodimerization, bead proximity signal; inhibition, % at 2.6 µM; 650,000 compounds, 0.91% hits; AID 1259374; in the data active = inhibition above about 50%;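 note: 0% = vehicle wells with protein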
* = called active by the depositor. A selection: hits, their analogues and other compounds. The true share with any hit is near 3.5%.

Screening CCN(CC)C(=O)C1CCCN(c2nc(NCc3nc4ccccc4[nH]3)c3ncn(-c4ccccc4)c3n2)C1 (stereo unspecified) returned FBW7 activator 0, GPR151 ag 0, TEAD-YAP block 72* and MITF inh 7.
For Cc1ncn(-c2ccc(Nc3nccc(NC4CCN(C(=O)OC(C)(C)C)C4)n3)cc2)n1 (stereo unspecified) the results were FBW7 activator 0, GPR151 ag 1, TEAD-YAP block 46* and MITF inh 7.
Screening O=C(/C=C/Nc1ccc(F)cc1F)c1ccccc1 returned FBW7 activator 0, GPR151 ag -2, TEAD-YAP block 84* and MITF inh -23.
Screening CCOCCOc1cccc(C(=O)Nc2ccc3ccccc3c2)c1 returned FBW7 activator 1, GPR151 ag -3, TEAD-YAP block 39* and MITF inh 10.
For CC(C)(C)OC(=O)N/N=C/c1ccc(Br)cc1 the results were FBW7 activator 0, GPR151 ag -1, TEAD-YAP block -63 and MITF inh -3.
`CCOc1cc([N+](=O)[O-])ccc1NC(=O)CC1Sc2ccccc2NC1=O` (stereo unspecified) gave FBW7 activator 0, GPR151 ag 0, TEAD-YAP block 58* and MITF inh 4.
For COc1cc(Nc2ncc(C(=O)NC3CCN(Cc4ccccc4)CC3)s2)cc(OC)c1OC the results were FBW7 activator 0, GPR151 ag 1, TEAD-YAP block -12 and MITF inh 1.
Screening CNC(=O)c1ccccc1Nc1cc(NC(=O)C2CCc3ccccc32)ncc1C(F)(F)F (stereo unspecified) returned FBW7 activator 0, GPR151 ag -2, TEAD-YAP block 79* and MITF inh 16.
`C[C@H](O)[C@H]1NC(=O)[C@@H]2C[C@H](NC(=O)Nc3ccc(Cl)cc3Cl)CN2C1=O` gave FBW7 activator 0, GPR151 ag -1, TEAD-YAP block 0 and MITF inh 2.
O=C(COC(=O)c1ccc([N+](=O)[O-])o1)NC(=O)Nc1ccc2c(c1)OCCO2 was read as FBW7 activator 0, GPR151 ag 0, TEAD-YAP block 37* and MITF inh -3.
`CCc1ccc(C2=NC(c3ccc(OC)cc3)NC(c3cc(Cl)ccc3O)C2)cc1` (stereo unspecified) gave FBW7 activator 0, GPR151 ag 0, TEAD-YAP block -8 and MITF inh 8.
`COc1ccc(/C=C/c2nc3ccccc3c(=O)o2)cc1` gave FBW7 activator 0, GPR151 ag -10, TEAD-YAP block 75* and MITF inh -5.
For COC(=O)c1ccc(NS(=O)(=O)c2ccc(OC)cc2)cc1 the results were FBW7 activator 0, GPR151 ag -1, TEAD-YAP block -3 and MITF inh 1.
O=C1c2c(O)cc(O)cc2O[C@H](c2ccc(O)c(O)c2)[C@@H]1O was read as FBW7 activator 0, GPR151 ag 0, TEAD-YAP block 11 and MITF inh -5.
Cc1cccc(C(=O)Nc2ccc(N3CCN(C(=O)C(C)C)CC3)cc2)c1 was read as FBW7 activator 0, GPR151 ag 0, TEAD-YAP block -5 and MITF inh -10.
For Cc1ccc(C2OCC3(CO2)SC(N)=NC3=O)cc1 (stereo unspecified) the results were FBW7 activator 0, GPR151 ag 0, TEAD-YAP block -4 and MITF inh 18.
`Cc1cccc(-n2c(O)c(C=NC3CCN(Cc4ccccc4)CC3)c(=O)[nH]c2=O)c1` gave FBW7 activator 0, GPR151 ag 2, TEAD-YAP block 6 and MITF inh 20.
Cn1c(=O)c2c(nc(N3CCCCC3)n2CC(=O)c2ccccc2)n(C)c1=O was read as FBW7 activator 0, GPR151 ag 0, TEAD-YAP block -1 and MITF inh 8.
`CCOc1ccccc1NC(=O)c1ccc(N(C)S(=O)(=O)c2ccccc2)cc1` gave FBW7 activator 1, GPR151 ag 0, TEAD-YAP block 8 and MITF inh 11.
`CC(C)N1CCN(Cc2cccn2-c2cccnc2)CC1CCO` (stereo unspecified) gave FBW7 activator 0, GPR151 ag -1, TEAD-YAP block -5 and MITF inh 2.
`COC(=O)c1ccc(-c2nc3cc(N)ccc3o2)cc1` gave FBW7 activator 0, GPR151 ag -6, TEAD-YAP block 72* and MITF inh -3.
`Cc1ccc(S(=O)(=O)N2CCC(CNC(=O)NC34CC5CC(CC(C5)C3)C4)CC2)cc1` gave FBW7 activator 0, GPR151 ag 1, TEAD-YAP block 1 and MITF inh -6.
Screening CCn1c(C(O)c2cc(OC)c(OC)c(OC)c2)nc2ccccc21 (stereo unspecified) returned FBW7 activator 2.3*, GPR151 ag 0, TEAD-YAP block 9 and MITF inh 16.
For CSc1cccc(C(=O)N2CC(=O)Nc3ccccc32)c1 the results were FBW7 activator 0, GPR151 ag 0, TEAD-YAP block 43* and MITF inh -5.
CCn1c2ccccc2c2cc(CN3CCN(C(=O)c4c(OC)cccc4OC)CC3)ccc21 was read as FBW7 activator 0, GPR151 ag -1, TEAD-YAP block -6 and MITF inh 40.
COc1ccc(CNC(=O)c2ccc(OC(C)C)cc2)cc1 was read as FBW7 activator 0, GPR151 ag -1, TEAD-YAP block -37 and MITF inh 5.
Screening Cc1cccc(OCC(=O)N/N=C/c2ccc(C(=O)O)cc2)c1 returned FBW7 activator 0, GPR151 ag 0, TEAD-YAP block -6 and MITF inh 7.
NC(=O)c1cnn(-c2ccnc(NC(=O)Cc3ccc4c(c3)OCO4)c2)c1 was read as FBW7 activator 0, GPR151 ag -2, TEAD-YAP block 45* and MITF inh 17.
`Cc1ccc(Cl)cc1N1CCN(c2c(-c3ccc4c(c3)OCC(=O)N4)c(=O)c2=O)CC1` gave FBW7 activator 0, GPR151 ag 4, TEAD-YAP block 61* and MITF inh -6.
For CCN(CC)c1nc(Nc2ccc3c(c2)OCO3)nc(Nc2cc(OC)c(OC)c(OC)c2)n1 the results were FBW7 activator 0, GPR151 ag -1, TEAD-YAP block -3 and MITF inh 18.
Screening O=C(O[C@@H]1Cc2c(O)cc(O)cc2O[C@@H]1c1cc(O)c(O)c(O)c1)c1cc(O)c(O)c(O)c1 returned FBW7 activator 0, GPR151 ag -1, TEAD-YAP block 2 and MITF inh 77*.
COc1cccc2cc(-c3nc4ccccc4s3)c(=O)oc12 was read as FBW7 activator 0, GPR151 ag -2, TEAD-YAP block 72* and MITF inh 5.
COc1cc2c(cc1O)CC[C@@H]1[C@@H]2CC[C@]2(C)[C@@H](O)CC[C@@H]12 was read as FBW7 activator 0, GPR151 ag -1, TEAD-YAP block 53* and MITF inh 17.
For COc1cc(Br)c(/C=C(\C#N)c2nc3ccccc3[nH]2)cc1OC the results were FBW7 activator 1, GPR151 ag 1, TEAD-YAP block -21 and MITF inh -7.
Screening CNC(=O)c1ccccc1Nc1cc(NC(=O)Cc2ccc(OC)cc2)ncc1C(F)(F)F returned FBW7 activator 0, GPR151 ag 2, TEAD-YAP block 84* and MITF inh 4.
For COc1ccc(C(=O)N2CCCC2=NC#N)cc1 the results were FBW7 activator 0, GPR151 ag -2, TEAD-YAP block 6 and MITF inh 10.
